Assay results taken from the supplement of paper PMC6555819.

Experiments:
Assay in all cases: PBM binding z-score (relative to random genomic background probes); higher = stronger binding; sequences stand for … in GC…GCGATTGACAGCGTAGAATGAAGG
[1] = test system: FXR:RXRa (NR concentration 270 nM, RXRa partner concentration 90 nM)
Outline: (§1)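 Custom Agilent 4×180K protein-binding microarrays carried double-stranded probes, each with a 34-nt variable region. These regions held direct-repeat seeds, single-nucleotide variants, half-site ablations and random human genomic background sequences. Ligand-free nuclear receptor dimers were incubated on the arrays for 1 h, antibodies against each partner (one per run) detected binding, and scanned fluorescence was regression-normalized. Binding z-scores take the random background probes as reference.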

[2] = test system: LXRa:RXRa (NR concentration 270 nM, RXRa partner concentration 90 nM)
Outline: as §1

[3] = test system: LXRa homodimer (NR concentration 270 nM)
Outline: as §1

[4] = test system: LXRb:RXRa (NR concentration 270 nM, RXRa partner concentration 90 nM)
Outline: as §1

[5] = test system: LXRb homodimer (NR concentration 270 nM)
Outline: as §1

[6] = test system: PPARa:RXRa (NR concentration 270 nM, RXRa partner concentration 90 nM)
Outline: as §1

[7] = test system: PPARg:RXRa (NR concentration 180 nM, RXRa partner concentration 90 nM)
Outline: as §1

[8] = test system: PPARg:RXRa 270nM:90nM, anti-RXR (NR concentration 270 nM, RXRa partner concentration 90 nM)
Outline: as §1

[9] = test system: PPARg:RXRa 30nM:10nM, anti-RXR (NR concentration 30 nM, RXRa partner concentration 10 nM)
Outline: as §1

[10] = test system: PPARg:RXRa 90nM:30nM, anti-RXR (NR concentration 90 nM, RXRa partner concentration 30 nM)
Outline: as §1

[11] = test system: PPARg:RXRa DBDmut IVT, anti-RXR (DBD mutation: RXRa K156A/R161A, NR concentration 270 nM, RXRa partner concentration 90 nM)
Outline: as §1

[12] = test system: PPARg:RXRa IVT, anti-PPARg (NR concentration 270 nM, RXRa partner concentration 90 nM)
Outline: as §1

[13] = test system: PPARg DBDmut:RXRa IVT, anti-PPARg (DBD mutation: PPARg1 K132A/R137A, NR concentration 270 nM, RXRa partner concentration 90 nM)
Outline: as §1

[14] = test system: PPARg DBDmut IVT, anti-PPARg (DBD mutation: PPARg1 K132A/R137A, NR concentration 270 nM)
Outline: as §1

[15] = test system: PPARg homodimer (NR concentration 180 nM)
Outline: as §1

[16] = test system: PXR:RXRa (NR concentration 270 nM, RXRa partner concentration 90 nM)
Outline: as §1

[17] = test system: PXR homodimer (NR concentration 270 nM)
Outline: as §1

[18] = test system: RARa:RXR (NR concentration 270 nM, RXRa partner concentration 90 nM)
Outline: as §1

[19] = test system: RARa homodimer (NR concentration 270 nM)
Outline: as §1

[20] = test system: RARb:RXRa (NR concentration 270 nM, RXRa partner concentration 90 nM)
Outline: as §1

| Sequence | PBM binding z-score [1] | PBM binding z-score [2] | PBM binding z-score [3] | PBM binding z-score [4] | PBM binding z-score [5] | PBM binding z-score [6] | PBM binding z-score [7] | PBM binding z-score [8] | PBM binding z-score [9] | PBM binding z-score [10] | PBM binding z-score [11] | PBM binding z-score [12] | PBM binding z-score [13] | PBM binding z-score [14] | PBM binding z-score [15] | PBM binding z-score [16] | PBM binding z-score [17] | PBM binding z-score [18] | PBM binding z-score [19] | PBM binding z-score [20] |
| --- | --- | --- | --- | --- | --- | --- | --- | --- | --- | --- | --- | --- | --- | --- | --- | --- | --- | --- | --- | --- |
| CCTGCTAGGTCAATGGTCATCTAAAGCAGCTCGC | 2.9 | 2.28 | 0.085 | 1.68 | 0.00102 | 3.22 | 4.71 | 5.48 | 3.24 | 5.52 | 4.11 | 3.89 | -0.358 | -0.372 | 1.1 | 1.35 | -0.609 | 2.05 | -0.14 | 3.75 |
| ACGAGCAGGCCAAGTTTGGGTCACTCAAACAAAG | 0.0598 | -0.0138 | -0.363 | 0.536 | -0.887 | 1.33 | -0.00564 | 0.0624 | -0.543 | -0.429 | -0.114 | 0.246 | -0.842 | -0.922 | 0.235 | 0.69 | -0.152 | 1.46 | -0.613 | 1.54 |
| AGAATGAGGTTATTAAGATCAAGGAATTGCGGTC | 1.4 | 1.67 | 0.35 | 1.5 | 0.176 | 2.85 | 1.82 | 2.2 | 0.602 | 1.6 | 2.9 | 2.73 | 1.27 | 0.466 | 0.735 | 1.37 | 0.527 | 1.58 | 1.15 | 1.45 |
| GGAACGAGGGCATTCGAGCTGATAGCATGGCGAT | 0.586 | 0.0957 | -0.939 | -0.339 | -0.953 | 1.17 | 0.733 | 0.363 | -0.239 | -0.177 | 2.71 | 1.64 | -0.32 | -0.167 | -0.0868 | 0.26 | -0.341 | -0.000407 | -0.846 | 1.45 |
| ACTATTAGTTGAATTAGGGCAACCGATACGACGC | 0.466 | -0.0406 | 0.224 | -0.00259 | 0.376 | 1.19 | 1.47 | 1.12 | 0.71 | 1.04 | 2.66 | 3.69 | 1.92 | 1.76 | 1.34 | -0.0416 | 0.205 | 0.264 | 1.47 | 0.87 |
| ACAGAAAGGTGATGAAGGTAACTCAGGCTATCAT | 0.335 | 0.618 | 0.115 | 0.477 | -0.456 | 1.51 | 1.02 | 1.12 | 0.27 | 0.787 | 0.962 | 1.45 | 0.665 | 0.683 | 0.688 | 0.335 | 0.0962 | 0.91 | 0.63 | 1.74 |
| ATCGAAAGGTTGAGGTGAGTATAGAGAAAGGGAA | 0.898 | 0.95 | -0.00942 | 0.744 | 0.158 | 1.86 | 0.625 | 0.616 | 0.531 | 0.337 | -0.0233 | 1.04 | 1.15 | 1.07 | 0.793 | 0.751 | 0.241 | 1.37 | 0.673 | 1.79 |
| ACTCGGACGACAAAGGTCAGAGCTACGCCAGTGA | 3.61 | 4.04 | 1.27 | 3.23 | 0.325 | 4.37 | 4.45 | 5.09 | 2.65 | 4.51 | 0.324 | 2.18 | 0.163 | -0.0873 | 2.37 | 3.4 | -0.377 | 4.48 | 0.552 | 4.17 |
